# According to ChEMBL document CHEMBL3988442, “University of Dundee, Small-Polar-MMV Screening Library” (2021):
# Among all 48,000 compounds or so, about 13,000 (27%) showed an effect of 50% or more. Some of the results follow.
# Test system: Wolbachia pipientis
# Test: Anti-Wolbachia Cell-Based Screen
# Assay type: functional
# Parameters: scale not given: in the data most compounds retested in dose-response had high values
# Settings: 5 µM
row,Compound,Percent Effect
1,CCOCC1CCN(C(=O)Nc2ccc3c(c2)CCCO3)C1 (stereo not given),-8.757%
2,CC(C)n1c2ccccc2c2c1cc(C(=O)N(C)C)n2C,109.8%
3,Cc1nc(CN2C(=O)CCC23CCN(Cc2ccccn2)CC3)cs1.O=C(O)C(F)(F)F.O=C(O)C(F)(F)F,113.7%
4,CCOc1ccc(Cl)cc1C(C(=O)O)N1CCCC1 (stereo not given),-26.77%
5,CCCN1CCC(C(=O)NCCN(CC)c2ccccc2C)CC1,6.668%
6,O=C(c1ccc2c(c1)CCCC2)N1CCn2ncnc2C1,90.14%
7,CC(C)N(C)C(=O)c1ccc(Cl)c(NC(=O)C2CCC2)c1,2.877%
8,Cc1oncc1C(=O)N1CCC2(CC1)CC(c1ccccc1)C(=O)N2C (stereo not given),-5.401%
9,COCc1nc(C(=O)N2CCCC(n3ccnc3)C2)cs1 (stereo not given),102.7%
10,CC(=O)c1ccc(S(=O)(=O)NCC2CCN(c3cnccn3)CC2)cc1,109.4%
11,Cc1cc(C)n(-c2ccc(C(=O)NCC(CO)Cc3ccco3)cc2)n1 (stereo not given),116.9%
12,COc1cccc(S(=O)(=O)NC(=O)COC2CCCC2)c1,0.104%
13,CC(=O)N1CC(=O)N(c2ccccc2)CC12CCN(Cc1nccs1)C2.O=C(O)C(F)(F)F (stereo not given),-14.31%
14,CS(=O)(=O)N1C[C@@H](Oc2ccccn2)[C@H]2OCCC[C@H]21.O=C(O)C(F)(F)F,12.05%
15,COCC(=O)N(Cc1cccnc1)CC1CCCN(C2CCCCC2)C1 (stereo not given),-12.35%
16,CCCN(C(=O)c1ocnc1C)C1CCCN(Cc2ccccc2)C1 (stereo not given),-1.253%
17,COc1cc2c(cc1CN1CCCCC1CN1CCOCC1)CCC2 (stereo not given),26.24%
18,OCCNC1CSCCc2ccccc21 (stereo not given),-7.147%
19,COCCN(C)C[C@@H]1CN(C(=O)c2ccc(OC)c(F)c2)C[C@@H]1CO,94.27%
20,CO[C@@H]1CCN(Cc2ccoc2)[C@H]1Cc1ccccc1.O=C(O)C(F)(F)F,118.7%
21,Cc1ccc(N2CCCC(NCc3ccc(Cl)o3)C2)nn1 (stereo not given),93.48%
22,Cc1ccccc1CN1CCC(NCC2CNc3ccnn3C2)CC1 (stereo not given),8.316%
23,Cc1ccsc1CN1CCn2c(COc3cccnc3)cnc2C1C.O=C(O)C(F)(F)F.O=C(O)C(F)(F)F (stereo not given),105.4%
24,CN(CCc1ccc2c(c1)CCO2)CC1CCS(=O)(=O)C1 (stereo not given),6.378%

row,Compound,Percent Effect
1,CC(C)N(CC(=O)Nc1ccc(Br)cc1Cl)Cc1cccnc1,-0.1768%
2,CN1CCCC1c1cc2cccnc2n1Cc1ccc(F)cc1.Cl (stereo not given),120.9%
3,CCS(=O)(=O)NC(C(=O)NC)c1ccc(F)c(F)c1 (stereo not given),-1.609%
4,Cc1nc(C2CCCN2C(=O)Cn2cncn2)no1 (stereo not given),83.95%
5,CCOCC1CN(C(=O)CS(C)(=O)=O)Cc2cnn(C)c21.O=C(O)C(F)(F)F (stereo not given),16.84%
6,CC(NC(=O)c1cc2n(n1)CCCN(C)C2)c1cn2ncsc2n1 (stereo not given),2.374%
7,Cn1cc(CN2CCO[C@@H]3CN(Cc4ccoc4)C[C@@H]3C2)cn1.O=C(O)C(F)(F)F.O=C(O)C(F)(F)F,9.777%
8,CC(C(=O)NS(=O)(=O)Cc1cc(-c2ccccc2)no1)C1CC1 (stereo not given),-15.76%
9,COCCCN1CCN(C(=O)C(c2cccc(F)c2)N(C)C)CC1 (stereo not given),-8.976%
10,COc1cc(C)ccc1C(=O)N1CCC2(CCC(=O)N(C(C)C)C2)CC1,-6.21%
11,Cl.O=C(NCc1ccc(Cl)cc1)N1CCN(CC(O)C2CC2)CC1 (stereo not given),116%
12,CN(Cc1ccc(C#N)cc1)C(=O)c1ccnc(OC2CCC2)c1,-4.84%
13,Cc1nc(-c2ccccc2)sc1CSC(C)C(N)=O (stereo not given),-3.877%
14,Cn1nc(CNC(=O)C2CCN(S(C)(=O)=O)CC2)cc1C1CC1,134.6%
15,CCS(=O)(=O)c1ccccc1N1CCC(NC(=O)c2ccc[nH]2)CC1,7.844%
16,CC(C)(C)CN[C@@H]1CO[C@H](CNC(=O)c2ccncc2)[C@H]1O,-9.96%
17,Cc1cccc(CNc2nnc(C(C)C)o2)c1,-24.34%
18,CN1CC(=O)N(c2cccnc2)CC12CCN(C(=O)c1cccnc1)C2.O=C(O)C(F)(F)F.O=C(O)C(F)(F)F (stereo not given),-6.437%
19,Cc1ccsc1CNC(=O)CC1CN(C(=O)OC(C)(C)C)C1,-25.18%
20,CC(NC(=O)c1cccc[n+]1[O-])C1CC1 (stereo not given),-12.99%
21,O=C(c1cccnc1O)N(Cc1ccsc1)CC1CCCO1 (stereo not given),-13.31%
22,NC(=O)c1c[nH]nc1NC(=O)c1cccc(Cl)c1,101.4%
23,Cc1scc(C(=O)N2CCC3(CCCN(C)C3=O)C2)c1-c1ccccc1 (stereo not given),-11%
24,CCc1cccc(N2CCC(NC(=O)c3ccc(=O)[nH]n3)CC2)c1,3.328%

row,Compound,Percent Effect
1,O=C(NCc1cc(Br)cs1)Nc1cn[nH]c1,79.99%
2,CC(=O)NCCNC(=O)C1(Oc2cccnc2C)CCNCC1,-9.586%
3,O=S(=O)(C1CC1)N1Cc2nccn2CC(Cn2cncn2)C1 (stereo not given),116.3%
4,O=C1CCCCN1Cc1cccc(NC(=O)N2CCSCC2)c1,7.58%
5,CN(CC(=O)NCCC#N)C(c1ccccc1)c1ccc(F)cc1 (stereo not given),2.68%
6,O=C(CN1CCc2cncnc2C1)NC1CCCCNC1=O (stereo not given),-3.554%
7,Cn1nc(CC(C)(C)C)cc1NC(=O)c1ccc(CNC(N)=O)cc1,-16.73%
8,Cc1nnc([C@@H]2CCO[C@@H]3CCN(C(=O)Cc4ccccn4)C[C@@H]32)o1,-1.99%
9,Cc1ncccc1C(=O)Nc1ccc2ccn(CCN(C)C)c2c1,-6.665%
10,CCN(CC)[C@@H]1CN(C(=O)c2ccnnc2)[C@@H]2CCCO[C@H]12.O=C(O)C(F)(F)F,-6.627%
11,CCCS(=O)(=O)N1Cc2nccn2CC(Cn2cccn2)C1 (stereo not given),-3.213%
12,CN1CCCN(c2nc(C3CC3)ns2)CC1,-64.99%
13,CCc1ccc(C(=O)Nc2ccc3c(c2)N(C)CCN(C)C3)o1,68.84%
14,COCCCNC(=O)NCc1ccc(N2CCOC(C)C2)nc1 (stereo not given),-2.359%
15,Cc1cnn(CCCNC(=O)NCCS(=O)(=O)Nc2ccccc2)c1,96.15%
16,Cc1nc(C)n(CC2CCCN(CCC(=O)NC3CCCCC3)C2)n1 (stereo not given),153.2%
17,CNC(=O)c1cc2c(nc1N(C)C)CCN(S(=O)(=O)C1CC1)CC2.O=C(O)C(F)(F)F,-2.828%
18,CS(=O)(=O)N1CC[C@H](c2nc3ccc(C(F)(F)F)cc3[nH]2)C1,11.72%
19,CS(=O)(=O)N1CCCCCC1C1CCN(c2ncccn2)CC1 (stereo not given),-4.856%
20,CCc1nc(C)c(CN2CCN(c3ncnc4scc(C)c34)CC2)[nH]1,-4.164%
21,CCC(Nc1nc(CCN)nc2ccccc12)c1cc(C)ccn1 (stereo not given),5.857%
22,COc1cccc(-c2n[nH]c3c2CN(C(=O)c2cccc(=O)[nH]2)CC3)c1,-3.168%
23,CCCNC(=O)NC(=O)CNC(C)(C)c1ccc2c(c1)OCO2,110.6%
24,O=C(CCN1CCOCC1)N1CCC(Cc2ccc(CO)cc2)C1 (stereo not given),-13.67%

row,Compound,Percent Effect
1,CCc1cnc(NCC2OCCc3ccccc32)nc1 (stereo not given),32.64%
2,CCOC(=O)N1CCC(OC)c2ccccc2N(C)C(=O)C1 (stereo not given),82.02%
3,CNc1nc(C)c(C(=O)N2CCC(C(O)Cc3ccccc3)CC2)s1 (stereo not given),102.6%
4,Cc1ccsc1C(Cc1ccccc1)NC(=O)CNC(=O)C1CC1 (stereo not given),-6.693%
5,COCc1ccc(C(=O)N2CCc3c(ncnc3N3CCOCC3)C2)o1,-21.39%
6,CCOCC1CN(Cc2ccsc2)Cc2cnn(C)c21 (stereo not given),100.2%
7,CCCC(=O)N(C)c1cccc2ncccc12,-4.906%
8,Cc1nnc(SCCC(=O)N(C)Cc2ccc(Cl)s2)[nH]1,6.778%
9,CCN(CC)C(=O)C1CCC(=O)N(CCc2cccc(F)c2)C1 (stereo not given),5.387%
10,COCCN1C[C@H]2CN(C(=O)c3ccc4c(c3)OCO4)CCN2C1=O,-8.36%
11,Cc1nc(C)c(C(=O)N2CCCc3c(F)ccc(F)c32)o1,-4.238%
12,Cc1ccc(S(=O)(=O)N2CC[C@@H]3C[C@H](NC(=O)c4[nH]ncc4Br)[C@@H]32)cc1,95.45%
13,CCC(C)NC(=O)NCCCn1nc2ccccn2c1=O (stereo not given),-2.078%
14,Cc1cc(C2CN(CC(=O)NCc3ccco3)CCO2)ccc1F (stereo not given),-9.058%
15,O=C(C1CCCCC1)N1C[C@@H]2CCN(c3cnccn3)C[C@@H]2C1.O=C(O)C(F)(F)F,86.55%
16,COc1ccc(F)c(NCC(C)(C)S(C)(=O)=O)c1,34.79%
17,CC(NCc1cnc(C2CCC2)s1)c1cccc(-n2cccn2)c1 (stereo not given),-14.57%
18,COCC1Cn2nnc(-c3cnn(C)c3)c2CN1Cc1ccsc1.O=C(O)C(F)(F)F (stereo not given),97.96%
19,Cc1cc(C(C)(O)CNC(=O)C2(C)CCCC2)c(C)o1 (stereo not given),-0.4765%
20,O=C(c1cc(C2CC2)on1)N1CCCC(n2cncn2)C1 (stereo not given),7.01%
21,CN(C(=O)CNc1ccc(C#N)cc1)C1CCCCC1,-20.31%
22,CC(C)(C)c1coc([C@@H]2COCCN2Cc2cnc3ccccc3c2)n1,-14.41%
23,COc1ccc(CN2CC[C@H](c3nnc(-c4ccco4)o3)C2)cc1,27.76%
